Data on 40 molecules can be found in PubChem BioAssay (EPA / NIEHS).

The source made the active and inactive calls. How the source made its calls: active means hit-call score of the fitted dose curve at least 0.9, where 1 is the maximum; inactive means score below 0.9.

A short description of this test: ATG_ERE_CIS: Attagene CIS-FACTORIAL HepG2 Assay for Estrogen Response Element (ERE) (AID 2282940). As to conditions: HepG2 ERE cis-reporter, Attagene RNA transcript; actives raise or lower the signal. How it is done:
ATG_CIS is a cell-based, multiplexed-readout assay that uses HepG2, a human liver cell line, with measurements taken at 24 hours after chemical dosing in a 24-well plate.ATG_ERE_CIS is one of 52 assay component(s) measured or calculated from the ATG_CIS assay. It is designed to make measurements of mRNA induction, a form of inducible reporter, as detected with fluorescence intensity signals by Reverse transcription polymerase chain reaction (RT-PCR) and Capillary electrophoresis technology.Data from the assay component ATG_ERE_CIS was analyzed into 1 assay endpoint. This assay endpoint, ATG_ERE_CIS, was analyzed with bidirectional fitting relative to DMSO as the negative control and baseline of activity. Using a type of inducible reporter, measures of mRNA for gain or loss-of-signal activity can be used to understand the reporter gene at the transcription factor-level as they relate to the gene ESR1. Furthermore, this assay endpoint can be referred to as a primary readout, because this assay has produced multiple assay endpoints where this one serves a reporter gene function. To generalize the intended target to other relatable targets, this assay endpoint is annotated to the nuclear receptor intended target family, where the subfamily is steroidal.
Human liver HepG2 cells are transiently transfected with multiple reporter transcription units (MRTUs) in 6-well plates using FuGene 6 reagent (Roche; 3 ml FuGene/1 mg DNA). The MRTU constructs are regulated by a cis-regulating element (promoter). […] A major difference between the CIS and TRANS system is that in CIS activities of endogenous TFs are measured, whereas the TRANS assay evaluates changes in activities of exogenous, chimeric NR-Gal4 proteins. […] At the end of 24 hour incubation, total RNA was isolated using TriZol reagent (Invitrogen). The isolated RNA is then reverse-transcribed using oligo(dT) primer and Mo-MLV reverse transcriptase (Invitrogen) with DNAse I (Ambion) treatment for 30 min. The one-tenth of the produced cDNA was amplified by PCR using Taq DNA polymerase (Invitrogen) and two reporter sequence-specific primers. The PCR products were fluorescently labeled by primer extension with 6-arboxyfluorescein (6-FAM) 5'-labeled reporter sequence-specific primer (2 min at 95 C, 20 s at 68 C and 10 min at 72 C) and these products were digested with 5U of HpaI (New England Biolabs) for 2h at 37 C. The fragments were purified using Qiaquick PCR columns (Qiagen), analyzed on an ABI 3130xL genetic analyzer (Applied Biosystems) with peak positions identified by using a set of X-rhodamine (ROX)-labeled MapMarker1000 molecular weight standards (BioVentures). The raw capillary electrophoresis data was processed using Attagraph software (Attagene).
Take `C[C@]12C=CC(=O)C=C1CC[C@@H]1[C@@H]2C(=O)C[C@@]2(C)[C@H]1CC[C@]2(O)C(=O)CO`: the AC50 is 6.76 µM (active).

Turning to `Cc1cccc([N+](=O)[O-])c1C`, the molecule was classed as inactive.

For `Cc1cccc(Nc2cc(Cl)nc(SCC(=O)O)n2)c1C`, the result was inactive.

`CCCCCCCCCCCCCO`: the molecule was called inactive.

As to `COc1cc(C=O)ccc1O`, the molecule was called inactive.

Regarding `CCNc1cccc(C)c1`, the outcome was inactive.

For the molecule `CCCCCCCCCCCCCCCCCC(=O)O`, the AC50 is 2.75 µM (active).

Take `Nc1ccc(S(=O)(=O)c2ccc(N)cc2)cc1`: the AC50 is 100 µM (active).

Take `O=[N+]([O-])C(CO)(CO)CO`: the call was inactive.

Regarding `Cc1nc(C)nc(N2C[C@@H](C)N(c3ccnc([C@@H](C)O)n3)[C@@H](C)C2)n1`, the molecule was classed as inactive.

On to `COc1cc(/C=C/C(=O)CC(=O)/C=C/c2ccc(O)c(OC)c2)ccc1O`, for which the molecule was classed as inactive.

On to `Cc1ccccc1Cl`, for which the outcome was inactive.

Take `Nc1nc(N)c2nc(CNc3ccc(C(=O)N[C@@H](CCC(=O)O)C(=O)O)cc3)cnc2n1`: the molecule was classed as inactive.

Consider `CCCCCCCC=O`, for which the molecule was classed as inactive.

Consider `Oc1ccc2c(c1)OC[C@@H](N1CCC(O)(c3ccc(F)cc3)CC1)[C@H]2O`, for which the molecule was called inactive.

As for `CCOc1ccc2c(c1)C(C)=CC(C)(C)N2`, the AC50 is 25.5 µM (active).

Turning to `Cc1cccc(C)c1O`, the call was inactive.

As for `CCCCCCCCCCCCCCCC`, the molecule was called inactive.

With `CN[C@H]1CC[C@@H](c2ccc(Cl)c(Cl)c2)c2ccc(S(N)(=O)=O)cc21`, the outcome was inactive.

Turning to `Cc1cc(NC(=O)C(=O)O)cc(C)c1Oc1ccc(O)c2c1CCC2`, the molecule was called inactive.

With `CCCCc1ccc2c(n1)[C@@H](c1ccc(OC)cc1C[C@H](C)C(=O)O)[C@H](C(=O)O)[C@H]2c1ccc2c(c1)OCO2`, the molecule was classed as inactive.

For `CN1CCCC1=O`, the molecule was called inactive.

Take `CC1=C(/C=C/C(C)=C/C=C/C(C)=C/CO)C(C)(C)CCC1`: the AC50 is 4.13 µM (active).

For the molecule `CC(=O)OCCOCCOCCOC(C)=O`, the call was inactive.

With `COc1ccc(C)cc1N`, the call was inactive.

Regarding `C[Si]1(C)O[Si](C)(C)O[Si](C)(C)O[Si](C)(C)O1`, the AC50 is 27.2 µM (active).

Take `Cc1oc(-c2ccccc2)nc1CCOc1cccc2c1ccn2CCC(=O)O`: the concentration at half-maximal activity (AC50) is 0.066 µM (active).

With `CCCCCCCCCCO`, the result was inactive.

Regarding `CCc1c(C(=O)NN2CCCCC2)nn(-c2ccc(Cl)cc2Cl)c1-c1ccc(Br)cc1`, the AC50 was 6.06 µM (active).

`CCCCCC(=O)O`: the result was inactive.

As for `CNCc1cc(F)ccc1Oc1ccc(Cl)c(Cl)c1`, the molecule was classed as inactive.

As for `Cc1ccc(C)c(C)c1`, the result was inactive.

Regarding `CC(=O)Oc1ccccc1C(=O)O`, the molecule was called inactive.

For the molecule `Cc1nc(-c2ccc3c(c2)CCN(CCC2CCC(NC(=O)/C=C/c4ccc(F)cc4)CC2)CC3)no1` (stereo not given), the molecule was called inactive.

Consider `Nc1ccc2c(c1)C(=O)c1ccccc1C2=O`, for which the AC50 is 7.14 µM (active).

As to `CCCCCCOCCO`, the call was inactive.

Turning to `C=CCc1ccc(O)c(OC)c1`, the molecule was called inactive.

`Cc1c(C(=O)O)c(O)cc2c1C(=O)c1c(O)c([C@@H]3O[C@H](CO)[C@@H](O)[C@H](O)[C@H]3O)c(O)c(O)c1C2=O`: the outcome was inactive.

Take `CNC(=O)[C@H]1O[C@@H](n2cnc3c(NCc4cc(Cl)ccc4OCc4cc(C)no4)ncnc32)[C@H](O)[C@@H]1N`: the outcome was inactive.

As for `CCCCCCCCCCC`, the molecule was classed as inactive.
